Results reported in PubChem BioAssay (EPA / NIEHS).
Inconclusive results are not listed. Activity calls are given as the source filed them. The calls were made as follows, unless noted: active = hit-call score of the fitted dose curve at least 0.9, where 1 is the maximum; inconclusive = response in the unintended direction; inactive = score below 0.9.

Columns and labels:
[1] = ATG_TAL_CIS: Attagene CIS-FACTORIAL HepG2 Assay for human TAL Basal Promoter (AID 2282966; active = hit-call score of the fitted dose curve at least 0.9, where 1 is the maximum; inactive = score below 0.9;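 also: background control endpoint measuring basal TAL promoter reporter mRNA not a specific factor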); conditions: HepG2 Attagene cis-factorial TAL promoter reporter; actives raise or lower the signal
Method in brief: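 RT-PCR plus capillary electrophoresis quantifies reporter mRNA induction in transiently transfected HepG2 cells after 24 h chemical treatment. DMSO serves as negative control and baseline for bidirectional fitting.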

[2] = ATG_TGFb_CIS: Attagene CIS-FACTORIAL HepG2 Assay for human Transforming Growth Factor (TGF) (AID 2282967; active = hit-call score of the fitted dose curve at least 0.9, where 1 is the maximum; inactive = score below 0.9); conditions: HepG2 Attagene CIS TGFb reporter, mRNA transcription; actives raise or lower the signal
Method in brief: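 Liver HepG2 line, cis-factorial reporter panel, 24 h dosing. Quantitation: RT-PCR products labeled with 6-FAM, cut with HpaI, resolved by capillary electrophoresis; DMSO-referenced bidirectional analysis.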

[3] = ATG_VDRE_CIS: Attagene CIS-FACTORIAL HepG2 Assay for human Vitamin D Receptor Element (VDRE) (AID 2282968; active = hit-call score of the fitted dose curve at least 0.9, where 1 is the maximum; inactive = score below 0.9); conditions: HepG2 VDRE cis-reporter transcription, actives raise or lower the signal
Method in brief: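 Transiently transfected HepG2 cells carrying cis-regulated reporter transcription units were exposed for 24 h. Reporter mRNA was measured by RT-PCR with fluorescent labelling and capillary electrophoresis, and fitted in both directions against DMSO.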

[4] = target: X-box-binding protein 1 (Homo sapiens) (UniProt P17861); experiment: ATG_Xbp1_CIS: Attagene CIS-FACTORIAL HepG2 Assay for human X-box Binding Protein 1 (XBP1) (AID 2282972; active = hit-call score of the fitted dose curve at least 0.9, where 1 is the maximum; inactive = score below 0.9); conditions: HepG2 XBP1 cis-element reporter, Attagene multiplex; actives raise or lower the signal
Method in brief: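 HepG2, transient MRTU transfection (cis-promoter driven), 24 h compound exposure. Total RNA → oligo(dT) RT → PCR → 6-FAM labeling → HpaI cut → CE. Bidirectional fit vs DMSO.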

[5] = ATG_M_19_TRANS: Attagene TRANS-FACTORIAL HepG2 Assay for M19 Transcription Factor (Internal Marker) (AID 2282974); conditions: HepG2 Attagene TRANS-FACTORIAL M19 internal marker reporter
Method in brief: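 Measured here: internal-marker reporter transcript from HepG2 cells transfected with MRTUs, harvested at 24 h. cDNA PCR products were 6-FAM labelled by primer extension, cut with HpaI for 2 h at 37 C, and resolved by CE.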

[6] = target: Estrogen-related receptor gamma (Homo sapiens) (UniProt P62508); experiment: ATG_ERRg_TRANS: Attagene TRANS-FACTORIAL HepG2 Assay for human Estrogen-Related Receptor gamma (ERRg) (AID 2282977); conditions: HepG2 Attagene TRANS reporter, ERRg transactivation;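 also: hits increase reporter signal over DMSO so potencies reflect activators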
Method in brief: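 HepG2 cells transiently transfected with multiplexed GAL4-UAS reporter units driven by chimeric NR-Gal4 proteins; 24 h exposure. Reporter mRNA quantified by RT-PCR, fluorescent labelling, HpaI digestion and capillary electrophoresis; gain of signal vs DMSO.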

[7] = target: Bile acid receptor (Homo sapiens) (UniProt Q96RI1); experiment: ATG_FXR_TRANS: Attagene TRANS-FACTORIAL HepG2 Assay for Farnesoid X Receptor (FXR) (AID 2282979); conditions: HepG2 Attagene TRANS FXR-GAL4 reporter transcription;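 also: hits raise reporter mRNA above DMSO so AC50 marks FXR activation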
Method in brief: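 Reporter transcripts from transfected HepG2 cells were measured 24 h after dosing, using RT-PCR with capillary electrophoresis of 6-FAM-labelled fragments. The read-out reflects activity of exogenous FXR-Gal4 chimera on GAL4-UAS units, with induction relative to DMSO.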

[8] = target: Oxysterols receptor LXR-beta (Homo sapiens) (UniProt P55055); experiment: ATG_LXRb_TRANS: Attagene TRANS-FACTORIAL HepG2 Assay for human Liver X Receptor beta (LXRb) (AID 2282981); conditions: HepG2 Attagene TRANS GAL4-LXRb reporter, mRNA
Method in brief: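 HepG2 cells transiently transfected with GAL4-UAS reporter units for chimeric NR-Gal4 proteins, dosed for 24 h. Reporter transcripts measured by RT-PCR and capillary electrophoresis; gain-of-signal fitting relative to DMSO.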

[9] = ATG_M_32_TRANS: Attagene TRANS-FACTORIAL HepG2 Assay for M32 Transcription Factor (Internal Marker) (AID 2282984); conditions: HepG2 Attagene TRANS M32 internal marker reporter;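 also: transcript level of a background control reporter unit measured by RT-PCR and capillary electrophoresis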
Method in brief: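 HepG2 cells transiently transfected with GAL4-UAS reporter units, dosed for 24 hours. Reporter mRNA quantified by RT-PCR, 6-FAM labelling, HpaI digestion and capillary electrophoresis; internal-marker signal fitted upward relative to DMSO.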

[10] = target: Nuclear receptor subfamily 4 group A member 2 (Homo sapiens) (UniProt P43354); experiment: ATG_NURR1_TRANS: Attagene TRANS-FACTORIAL HepG2 Assay for human Nuclear Receptor Related Protein 1 (NURR1) (AID 2282985); conditions: HepG2 Attagene TRANS reporter, mRNA readout
Method in brief: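 HepG2 cells transiently transfected with NURR1-Gal4 chimera and GAL4-UAS reporter units; after 24 hr compound exposure, reporter mRNA quantified by RT-PCR and capillary electrophoresis; gain of signal fitted against DMSO.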

[11] = target: Transcriptional activator Myb (Homo sapiens) (UniProt P10242); experiment: ATG_Myb_CIS: Attagene CIS-FACTORIAL HepG2 Assay for human Myeloblastosis (Myb) Proto-Oncogene Transcription Factor (AID 2282986; active = hit-call score of the fitted dose curve at least 0.9, where 1 is the maximum; inactive = score below 0.9); conditions: HepG2 Attagene CIS-FACTORIAL Myb reporter transcription; actives raise or lower the signal
Method in brief: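 Fluorescence signals from capillary electrophoresis of RT-PCR-amplified reporter cDNA give the read-out. Cells: HepG2 transfected with multiple cis-regulated reporter units. Exposure lasts 24 hours; DMSO defines baseline for gain or loss of signal.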

[12] = target: Nuclear respiratory factor 1 (Homo sapiens) (UniProt Q16656); experiment: ATG_NRF1_CIS: Attagene CIS-FACTORIAL HepG2 Assay for human Nuclear Respiratory Factor 1 (NRF1) Orphan Gene (AID 2282987; active = hit-call score of the fitted dose curve at least 0.9, where 1 is the maximum; inactive = score below 0.9); conditions: HepG2 NRF1 cis-element reporter, Attagene multiplex; actives raise or lower the signal
Method in brief: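 Transcriptional reporter readout, one component of a 52-endpoint multiplexed HepG2 panel. Exposure 24 h; mRNA detected via RT-PCR and fluorescent capillary electrophoresis; fitting in both directions against DMSO.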

[13] = ATG_GAL4_TRANS: Attagene TRANS-FACTORIAL HepG2 Assay for GAL4 (Internal Marker) (AID 2282976); conditions: HepG2 Attagene TRANS GAL4 internal marker reporter
Method in brief: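 In transfected human HepG2 liver cells dosed 24 h, GAL4 reporter mRNA serves as a baseline marker. Detection by RT-PCR with fluorescent capillary electrophoresis, activity fitted upward relative to DMSO.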

[14] = target: Oxysterols receptor LXR-alpha (Homo sapiens) (UniProt Q13133); experiment: ATG_LXRa_TRANS: Attagene TRANS-FACTORIAL HepG2 Assay for human Liver X Receptor alpha (LXRa) (AID 2282980); conditions: HepG2 Attagene TRANS reporter, LXRa transactivation
Method in brief: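 Chemical-induced reporter mRNA measured by RT-PCR with fluorescent labelling and capillary electrophoresis after 24 h dosing of transiently transfected HepG2 cells expressing exogenous NR-Gal4 chimeras; increases scored against DMSO baseline.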

[15] = target: Hepatocyte nuclear factor 4-alpha (Homo sapiens) (UniProt P41235); experiment: ATG_HNF4a_TRANS: Attagene TRANS-FACTORIAL HepG2 Assay for human Hepatocyte Nuclear Factor 4 alpha (HNF4a) (AID 2282982); conditions: HepG2 HNF4a transactivation reporter, mRNA readout
Method in brief: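 HepG2 cells transiently transfected with HNF4a-Gal4 chimera and GAL4-UAS reporter units, dosed for 24 h. Reporter mRNA measured by RT-PCR, fluorescent primer extension and capillary electrophoresis; gain-of-signal fitted relative to DMSO.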

[16] = ATG_M_06_TRANS: Attagene TRANS-FACTORIAL HepG2 Assay for M06 Transcription Factor (Internal Marker) (AID 2282983); conditions: HepG2 Attagene TRANS M06 internal marker reporter;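 also: reporter transcript level by RT-PCR then capillary electrophoresis fluorescence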
Method in brief: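 Cells: HepG2, transient multi-reporter transfection. Exposure: 24 h. Detection: RT-PCR, 6-FAM labelling, HpaI digestion (2 h, 37 °C), capillary electrophoresis. Baseline: DMSO.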

[17] = target: Glucocorticoid receptor (Homo sapiens) (UniProt P04150); experiment: ATG_GR_TRANS: Attagene TRANS-FACTORIAL HepG2 Assay for human Glucocorticoid Receptor (GR) (AID 2282978); conditions: HepG2 Attagene TRANS GR reporter, mRNA transcription;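 also: activators score as hits since higher reporter transcript over DMSO is fitted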
Method in brief: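 Measurement of GAL4-UAS-driven reporter mRNA in human HepG2 liver cells 24 h post-dosing, using RT-PCR with fluorescent labelling and capillary electrophoresis; the transfected constructs report exogenous NR-GAL4 chimera activity, fitted upward against DMSO.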

[18] = target: Nuclear receptor subfamily 1 group I member 3 (Homo sapiens) (UniProt Q14994); experiment: ATG_CAR_TRANS: Attagene TRANS-FACTORIAL HepG2 Assay for human Constitutive Androstane Receptor (CAR) (AID 2282969); conditions: HepG2 Attagene TRANS-FACTORIAL CAR reporter;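 also: activators raise reporter mRNA above DMSO so AC50 marks induction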
Method in brief: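 HepG2 cells transiently transfected with GAL4-UAS reporter units; TRANS format reads activity of exogenous chimeric NR-Gal4 protein. After 24 h dosing, reporter mRNA quantified by RT-PCR, 6-FAM labelling and capillary electrophoresis; gain of signal fitted against DMSO.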

[19] = target: Estrogen receptor (Homo sapiens) (UniProt P03372); experiment: ATG_ERa_TRANS: Attagene TRANS-FACTORIAL HepG2 Assay for human Estrogen Receptor alpha (ERa) (AID 2282970); conditions: HepG2 Attagene TRANS ERa GAL4 reporter, mRNA
Method in brief: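 Cells: HepG2, transiently transfected. Construct: GAL4-UAS reporter units regulated by exogenous NR-Gal4 chimeras. Time: 24 h. Detection: reporter mRNA by RT-PCR, capillary electrophoresis, fluorescence. Baseline: DMSO, upward fitting.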

Measured: AC50

Sequence of Oxysterols receptor LXR-beta (Homo sapiens) (P55055 whole entry, looked up, the tested form may be a part): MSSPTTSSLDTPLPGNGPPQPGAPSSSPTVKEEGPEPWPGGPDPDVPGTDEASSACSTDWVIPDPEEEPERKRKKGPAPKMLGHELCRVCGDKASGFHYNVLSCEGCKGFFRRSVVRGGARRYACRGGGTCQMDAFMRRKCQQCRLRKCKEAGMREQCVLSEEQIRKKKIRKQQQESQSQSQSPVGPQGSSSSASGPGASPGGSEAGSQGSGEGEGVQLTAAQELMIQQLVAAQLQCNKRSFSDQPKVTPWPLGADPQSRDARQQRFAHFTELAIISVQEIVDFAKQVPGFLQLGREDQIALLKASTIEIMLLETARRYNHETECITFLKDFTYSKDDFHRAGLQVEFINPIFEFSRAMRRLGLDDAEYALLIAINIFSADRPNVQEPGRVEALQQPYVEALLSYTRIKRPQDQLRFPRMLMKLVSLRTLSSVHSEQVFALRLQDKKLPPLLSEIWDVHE
Sequence of Transcriptional activator Myb (Homo sapiens) (P10242 whole entry, looked up): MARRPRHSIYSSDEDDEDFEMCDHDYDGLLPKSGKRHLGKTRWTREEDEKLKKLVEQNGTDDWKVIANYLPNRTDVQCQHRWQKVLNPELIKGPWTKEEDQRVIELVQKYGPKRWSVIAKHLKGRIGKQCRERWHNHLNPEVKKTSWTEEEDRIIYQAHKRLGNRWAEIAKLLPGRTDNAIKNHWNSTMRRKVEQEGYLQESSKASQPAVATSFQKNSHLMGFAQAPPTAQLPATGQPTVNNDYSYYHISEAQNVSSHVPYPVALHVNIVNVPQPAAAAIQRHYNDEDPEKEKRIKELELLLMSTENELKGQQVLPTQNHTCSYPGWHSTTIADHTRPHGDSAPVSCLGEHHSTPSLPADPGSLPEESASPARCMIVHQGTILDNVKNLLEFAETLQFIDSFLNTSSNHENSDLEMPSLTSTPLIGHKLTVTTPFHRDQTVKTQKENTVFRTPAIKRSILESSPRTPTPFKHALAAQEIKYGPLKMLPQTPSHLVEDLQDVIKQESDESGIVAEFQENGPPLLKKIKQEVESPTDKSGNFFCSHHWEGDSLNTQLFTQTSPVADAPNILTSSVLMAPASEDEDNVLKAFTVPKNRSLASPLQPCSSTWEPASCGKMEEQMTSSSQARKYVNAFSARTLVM
Sequence of Oxysterols receptor LXR-alpha (Homo sapiens) (Q13133 whole entry, looked up, the tested form may be a part): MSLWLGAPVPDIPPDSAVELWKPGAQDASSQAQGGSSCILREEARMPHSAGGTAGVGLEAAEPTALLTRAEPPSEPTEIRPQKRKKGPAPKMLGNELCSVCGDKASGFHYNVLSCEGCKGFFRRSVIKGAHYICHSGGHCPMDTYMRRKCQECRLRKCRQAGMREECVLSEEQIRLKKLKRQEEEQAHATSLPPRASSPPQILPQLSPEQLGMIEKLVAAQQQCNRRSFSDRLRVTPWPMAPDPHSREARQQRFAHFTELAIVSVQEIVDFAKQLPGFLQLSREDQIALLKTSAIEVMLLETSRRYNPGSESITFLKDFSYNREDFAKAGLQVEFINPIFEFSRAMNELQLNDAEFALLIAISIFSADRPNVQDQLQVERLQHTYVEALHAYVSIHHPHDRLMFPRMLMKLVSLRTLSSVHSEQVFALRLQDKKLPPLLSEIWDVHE
Sequence of X-box-binding protein 1 (Homo sapiens) (P17861 whole entry, looked up): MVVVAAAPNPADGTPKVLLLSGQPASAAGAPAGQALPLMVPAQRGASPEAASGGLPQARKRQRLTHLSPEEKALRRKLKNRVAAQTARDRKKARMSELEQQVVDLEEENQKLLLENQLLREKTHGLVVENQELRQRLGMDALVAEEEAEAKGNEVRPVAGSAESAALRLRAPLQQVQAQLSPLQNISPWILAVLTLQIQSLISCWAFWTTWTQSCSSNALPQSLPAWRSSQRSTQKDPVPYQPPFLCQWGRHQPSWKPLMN
Sequence of Hepatocyte nuclear factor 4-alpha (Homo sapiens) (P41235 whole entry, looked up, the tested form may be a part): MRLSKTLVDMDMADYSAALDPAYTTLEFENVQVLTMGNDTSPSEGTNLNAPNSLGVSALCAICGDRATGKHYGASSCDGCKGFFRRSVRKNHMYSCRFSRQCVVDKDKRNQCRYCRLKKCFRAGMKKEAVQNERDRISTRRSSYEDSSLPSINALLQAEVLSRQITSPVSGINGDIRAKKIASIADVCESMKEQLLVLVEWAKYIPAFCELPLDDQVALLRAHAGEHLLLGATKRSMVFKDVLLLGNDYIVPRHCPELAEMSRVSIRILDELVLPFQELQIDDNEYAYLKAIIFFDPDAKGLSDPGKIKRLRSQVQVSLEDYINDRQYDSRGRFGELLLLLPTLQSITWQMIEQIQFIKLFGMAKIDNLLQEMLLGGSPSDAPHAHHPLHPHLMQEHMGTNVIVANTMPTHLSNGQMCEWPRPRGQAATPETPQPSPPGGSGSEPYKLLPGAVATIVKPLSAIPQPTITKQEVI
Sequence of Nuclear receptor subfamily 4 group A member 2 (Homo sapiens) (P43354 whole entry, looked up, the tested form may be a part): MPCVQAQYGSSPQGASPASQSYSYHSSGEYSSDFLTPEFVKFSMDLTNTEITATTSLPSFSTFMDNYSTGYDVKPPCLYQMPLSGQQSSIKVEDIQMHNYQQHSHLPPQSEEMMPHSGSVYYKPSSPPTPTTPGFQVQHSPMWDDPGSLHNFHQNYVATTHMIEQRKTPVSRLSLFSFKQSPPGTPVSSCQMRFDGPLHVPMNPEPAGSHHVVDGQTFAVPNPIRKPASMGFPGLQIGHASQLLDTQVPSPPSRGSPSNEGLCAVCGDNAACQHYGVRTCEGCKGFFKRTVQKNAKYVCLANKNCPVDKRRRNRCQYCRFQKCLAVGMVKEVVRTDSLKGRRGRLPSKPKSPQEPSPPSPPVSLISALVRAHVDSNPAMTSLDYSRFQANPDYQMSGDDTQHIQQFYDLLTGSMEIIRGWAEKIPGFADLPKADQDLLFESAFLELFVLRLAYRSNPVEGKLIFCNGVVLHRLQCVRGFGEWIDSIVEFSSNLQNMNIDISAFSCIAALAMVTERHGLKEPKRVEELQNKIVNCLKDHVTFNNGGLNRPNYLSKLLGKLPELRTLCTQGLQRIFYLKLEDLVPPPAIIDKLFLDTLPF
Sequence of Glucocorticoid receptor (Homo sapiens) (P04150 whole entry, looked up, the tested form may be a part): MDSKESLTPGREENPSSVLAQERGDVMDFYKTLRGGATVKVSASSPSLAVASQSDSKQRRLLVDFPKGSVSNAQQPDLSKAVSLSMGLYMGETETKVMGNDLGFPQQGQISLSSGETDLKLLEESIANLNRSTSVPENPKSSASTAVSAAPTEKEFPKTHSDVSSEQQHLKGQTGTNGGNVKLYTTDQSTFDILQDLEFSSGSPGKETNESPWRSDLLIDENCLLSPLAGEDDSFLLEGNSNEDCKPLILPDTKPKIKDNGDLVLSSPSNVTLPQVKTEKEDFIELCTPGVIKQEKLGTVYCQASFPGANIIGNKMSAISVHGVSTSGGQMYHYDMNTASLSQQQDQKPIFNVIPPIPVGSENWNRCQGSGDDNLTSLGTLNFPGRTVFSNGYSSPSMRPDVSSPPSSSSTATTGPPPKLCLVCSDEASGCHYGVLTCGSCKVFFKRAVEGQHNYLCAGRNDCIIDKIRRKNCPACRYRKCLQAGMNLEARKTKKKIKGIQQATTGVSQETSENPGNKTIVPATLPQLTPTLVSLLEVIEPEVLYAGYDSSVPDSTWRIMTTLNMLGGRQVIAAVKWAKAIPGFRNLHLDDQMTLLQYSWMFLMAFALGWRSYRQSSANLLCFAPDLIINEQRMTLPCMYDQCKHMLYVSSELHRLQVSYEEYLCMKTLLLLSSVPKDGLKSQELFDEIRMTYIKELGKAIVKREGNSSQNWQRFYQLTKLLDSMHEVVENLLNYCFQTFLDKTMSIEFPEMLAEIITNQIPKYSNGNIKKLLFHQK
Sequence of Bile acid receptor (Homo sapiens) (Q96RI1 whole entry, looked up, the tested form may be a part): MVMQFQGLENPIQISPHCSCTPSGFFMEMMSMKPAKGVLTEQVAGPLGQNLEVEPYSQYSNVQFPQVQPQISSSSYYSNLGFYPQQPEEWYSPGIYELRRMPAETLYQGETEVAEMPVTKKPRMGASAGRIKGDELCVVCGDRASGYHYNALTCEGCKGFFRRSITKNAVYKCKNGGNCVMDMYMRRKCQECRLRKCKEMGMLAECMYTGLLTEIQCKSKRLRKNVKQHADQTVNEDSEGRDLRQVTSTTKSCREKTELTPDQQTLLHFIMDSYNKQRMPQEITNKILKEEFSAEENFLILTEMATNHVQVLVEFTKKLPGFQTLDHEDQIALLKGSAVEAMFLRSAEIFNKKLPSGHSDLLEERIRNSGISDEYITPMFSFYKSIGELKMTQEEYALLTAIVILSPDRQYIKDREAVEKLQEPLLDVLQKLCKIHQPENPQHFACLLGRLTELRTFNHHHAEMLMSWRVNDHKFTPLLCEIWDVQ
Sequence of Nuclear respiratory factor 1 (Homo sapiens) (Q16656 whole entry, looked up): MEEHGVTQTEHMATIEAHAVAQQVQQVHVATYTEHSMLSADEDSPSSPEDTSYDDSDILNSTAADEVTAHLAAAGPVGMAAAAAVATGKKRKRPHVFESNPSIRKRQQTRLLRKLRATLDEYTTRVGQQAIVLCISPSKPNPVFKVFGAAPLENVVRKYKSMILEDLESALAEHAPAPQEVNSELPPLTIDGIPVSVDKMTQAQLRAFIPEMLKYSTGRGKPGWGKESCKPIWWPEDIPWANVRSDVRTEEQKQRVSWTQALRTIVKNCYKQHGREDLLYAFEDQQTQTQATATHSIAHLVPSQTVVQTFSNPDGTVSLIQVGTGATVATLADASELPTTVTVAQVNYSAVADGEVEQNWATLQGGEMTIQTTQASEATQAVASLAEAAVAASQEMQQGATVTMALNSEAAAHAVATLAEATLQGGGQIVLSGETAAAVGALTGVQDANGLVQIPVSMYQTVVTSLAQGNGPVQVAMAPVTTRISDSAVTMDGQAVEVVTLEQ
Sequence of Nuclear receptor subfamily 1 group I member 3 (Homo sapiens) (Q14994 whole entry, looked up, the tested form may be a part): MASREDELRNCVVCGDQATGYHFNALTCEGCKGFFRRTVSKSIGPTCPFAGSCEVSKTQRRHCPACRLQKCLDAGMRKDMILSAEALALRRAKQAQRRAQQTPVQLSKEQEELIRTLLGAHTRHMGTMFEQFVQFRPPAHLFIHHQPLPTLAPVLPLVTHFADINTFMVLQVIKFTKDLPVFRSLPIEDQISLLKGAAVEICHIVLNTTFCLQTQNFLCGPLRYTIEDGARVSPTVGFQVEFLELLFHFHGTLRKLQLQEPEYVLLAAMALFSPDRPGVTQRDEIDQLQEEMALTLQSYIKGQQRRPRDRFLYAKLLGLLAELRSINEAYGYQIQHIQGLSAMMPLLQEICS

CCCCNC(=O)NS(=O)(=O)c1ccc(C)cc1
not listed: [13] | [14] | [15] | [16] | [17] | [18] | [19]
inactive: all other assays above

CCC(=O)/C=C/C1C(C)=CCCC1(C)C (configuration not stated)
not listed: [5] | [6] | [11] | [17] | [18] | [19]
inactive: all other assays above

CCCCCCCCCCCCCOS(=O)(=O)O
not listed: [5] | [6] | [7] | [9] | [14] | [15] | [18] | [19]
inactive: all other assays above

CCCCCCCCCCCCCC(=O)O
not listed: [5] | [8] | [14] | [17] | [18] | [19]
inactive: all other assays above

CCC(C)(O)CCC=C(C)C (configuration not stated)
inactive: [1] | [2] | [3] | [4] | [5] | [16] | [9] | [10] | [11] | [12]

O=C1CCc2ccccc2O1
inactive: [1] | [2] | [3] | [4] | [13] | [15] | [16] | [10] | [11] | [12]

c1ccc2[nH]ccc2c1
not listed: [5] | [6] | [7] | [9] | [15] | [17] | [18] | [19]
inactive: all other assays above

C=CC(C)(C)O
not listed: [6] | [8] | [10] | [14] | [17] | [18] | [19]
inactive: all other assays above

O=C(O)Cc1cccc2ccccc12
not listed: [6] | [7] | [8] | [13] | [14] | [17] | [18] | [19]
inactive: all other assays above

Sc1nc(S)nc(S)n1
not listed: [5] | [6] | [7] | [14] | [17] | [18] | [19]
inactive: all other assays above

O=C(O)c1snc(Cl)c1Cl
active: [3] 161 µM
inactive: [1] | [2] | [14] | [8] | [15] | [16] | [9] | [12]

CC(=O)C(C)=O
not listed: [5] | [6] | [7] | [9] | [13] | [14] | [18] | [19]
inactive: all other assays above

C=C(C)C(=O)O
not listed: [4] | [6] | [7] | [15] | [16] | [18] | [19]
inactive: all other assays above

CN(CCOc1ccc(CC2SC(=O)NC2=O)cc1)c1ccccn1 (configuration not stated)
not listed: [3] | [6] | [13] | [15] | [17]
inactive: all other assays above

O=C=NC1CCC(CC2CCC(N=C=O)CC2)CC1 (configuration not stated)
active: [1] 26.8 µM | [2] 59.2 µM | [3] 37.5 µM | [4] 85.1 µM
inactive: [17] | [14] | [16] | [11] | [12]

Clc1nc(C(Cl)(Cl)Cl)c(Cl)c(Cl)c1Cl
active: [1] 57.2 µM | [2] 62.2 µM
not listed: [3] | [6] | [7] | [8] | [12] | [13] | [17]
inactive: all other assays above
